Pf growth 96h – P. falciparum growth inhibition at 96 hours. P. falciparum luciferase reporter growth, 96 h. Potency, µM (doses to about 28.7 µM), usual class: inhibitors. 320,000 tested, 6.9% active
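P. falciparum expressing integrated firefly luciferase grown in erythrocytes (2% hematocrit, 0.05% parasitemia final) with compounds for 96 hours at 37 C, 5% CO2. Growth inhibition read as loss of luminescence after adding luciferase detection reagent.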
HCMV antiviral – blocks human cytomegalovirus replication | activity change, negative = inhibition, % at 57.5 µM | HFF cells, HCMV-luciferase reporter, 72 h; active compounds read low | 410,000 tested, 4.5% active; in the data active means activity change below about -60%; inconclusive means no clear call, values can overlap the other calls; inactive means above about -39%
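Two-dose cell screen: HFF monolayers treated with compounds and infected with luciferase-expressing HCMV at 1 PFU/cell, 72 h at 37C, then lysed for luciferase measurement.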
MARV entry inh – inhibitors of Marburg virus binding or cell entry; Marburg virus pseudotyped entry inhibition, cell reporter; 300,000 tested, 1.8% active; Potency, µM (series often up to 37.8 µM), usual class: inhibitors; calls by dose curve; tested in HEK293 cells
Pf growth 48h – inhibits P. falciparum growth in the first generation, 48 h | P. falciparum luciferase growth in erythrocytes, 48 h | Potency, µM (doses to about 28.7 µM), actives largely listed as inhibitors | 310,000 tested, 5.9% active
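Luciferase-expressing parasites in RBCs, 2% Hct / 0.1% parasitemia final; RPMI 1640 + 0.5% Albumax; 37 C, 5% CO2, one generation; luminescence read-out, lower signal = inhibition.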
LASV entry inh – inhibitors of Lassa virus binding or cell entry. Lassa virus pseudotype entry inhibition, cell reporter. Potency, µM (highest dose often 37.9 µM), usual class: inhibitors. 300,000 tested, 1.2% active; calls by dose curve; tested in HEK293 cells; further: nearly all actives have a fitted effect of over 50% in size
HCV inhibitor – blocks hepatitis C virus. 340,000 tested, 3.4% active. Potency, µM (series often up to 41.8 µM), hits mostly inhibitors. AID 651820. Huh7.5.1 HCVcc-Cre infection, luciferase reporter, 44 h
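Reporter virus HCVcc-Cre (~0.5 moi) infects cells exposed to compound; seeding density 1,000 cells/well with 4 h settling beforehand. Luminescence, 15 sec read, taken 44 h post-infection following a 15 min RT substrate incubation.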
A number is an active result; 0 = inactive; ? = inconclusive; - = no result shown; + = active, no number; ! = a repeat was not active; [ ] = remark or other dose. The list is not random: actives were taken first. Their share in the collection is about 14%. Unless noted, the call rests on the fitted dose curve; in most records, active means well fitted inhibition curve with a large enough effect; inconclusive means small, poorly fitted or top-dose-only effect, or another doubt; inactive means no such curve, though single readings can be large or run the other way.

SMILES | Pf growth 96h | HCMV antiviral | MARV entry inh | Pf growth 48h | LASV entry inh | HCV inhibitor
CCOC(=O)c1ccc(NC(=O)CCc2nc(-c3ccccc3)no2)cc1 | 13µM | 0 | ? | 0 | ? | ?
NCCSC1CC(=O)N(c2ccc(F)cc2)C1=O (stereo not drawn) | 9.28µM | 0 | 0 | 0 | 0 | 0
N#CC1=C(N)S[C@H](C(=O)C23CC4CC(CC(C4)C2)C3)[C@H]1c1ccncc1 | 4.7µM | - | ? | 10µM | ? | 0
CCOc1ccc(C(=O)Nc2cc(-c3nc4ccccc4[nH]3)ccc2Cl)cc1[N+](=O)[O-] | 0 | -85 | 8.9µM | ? | ? | ?
COc1cc(NC(=S)NC(=O)c2ccccc2F)ccc1NC(=O)c1cccs1 | 0 | 0 | - | 0[5.75 µM] | - | ?
CCOCN(C(=O)Cn1c(CO)nc2ccccc21)c1c(C)cccc1CC | 10µM | 0 | ? | 0 | ? | 0
CCCCn1nc(CC(=O)O)c2ccccc2c1=O | 10µM | 0 | 0 | 0 | 0 | ?
Clc1cccc(-n2cc(-c3ccccc3)c3c(N4CCCCC4)ncnc32)c1 | - | 0 | - | - | 0 | -
CNC(=O)c1ccc(NC(=O)CC23CC4CC(CC(C4)C2)C3)cc1 | 0 | 0 | 0 | 0 | ? | 0
O=C(Nc1ccccc1O)C(c1ccccc1)c1ccccc1 | 0 | ? | ? | 0 | 0 | 12.6µM
C1=C(c2c[nH]c3ccccc23)CCNC1 | 0 | 0 | 0 | 9.3µM | - | -
CCOC(=O)c1c(NC(C)=O)sc2c1CCC(C=O)=C2Sc1ccccc1 | ? | 0 | ? | - | ? | 2.8µM
COc1ccccc1Cn1cc(C(=O)c2ccc(C)cc2)c(=O)c2cc(C)ccc21 | - | 0 | 0 | - | ? | -
O=C1c2ccccc2C(=O)N1CCCC[C@]12Cc3ccccc3[C@H](O1)c1c(c3ccccc3oc1=O)O2 | - | - | 0 | - | - | -
Cc1ccc(-n2c(SCc3cn4ccsc4n3)nc3ccccc3c2=O)cc1 | - | -65 | 0 | ? | ? | 10µM
Cc1ccc(-c2cc(C(=O)NCCCn3ccnc3)no2)cc1 | 0 | 0 | - | 0 | - | 0
Cc1ccc(C(=O)n2nc(C)c(S(=O)(=O)N3CCOCC3)c2C)cc1 | - | 0 | - | - | 0 | -
OC(CNCCCN1CCCCC1)COc1ccccc1 (stereo not drawn) | ? | 0 | ? | ? | 0 | 10µM
CCC(C)NC(=O)Cn1c(=O)n(Cc2ccc(C(=O)NCCCOC)cc2)c(=O)c2ccccc21 (stereo not drawn) | - | 0 | 0 | - | 0 | -
CCCCOc1ccccc1NC(=O)CC1Nc2ccccc2NC1=O (stereo not drawn) | 0 | 0 | ? | 1.7µM | 0 | 0
CCOc1cc(/C=N\Nc2nc(Nc3ccccc3)nc(N3CCOCC3)n2)ccc1OC(=O)c1ccco1 | 0 | 0 | 3.26µM | ? | ? | ?
O=C1N(CCCCN2C(=O)C3(OCCO3)c3ccccc32)c2ccccc2C12OCCO2 | 0 | 0 | 0 | 0 | 0 | 0
Cc1cc(Nc2ccccc2)nc(N2CCOCC2)n1 | - | 0 | ? | 0 | 0 | 10µM
CCc1ccc(NC(=O)c2sc3nc(C)c(Cl)c(C)c3c2NC(=O)c2ccccc2)cc1 | - | 0 | 0 | - | 0 | -
COc1ccc(CCNC(=O)Cn2nc(C)c3c(C)n(-c4ccc(C)cc4)nc3c2=O)c(OC)c1 | ? | -91 | - | ? | ? | -
SMILES | Pf growth 96h | HCMV antiviral | MARV entry inh | Pf growth 48h | LASV entry inh | HCV inhibitor
Cc1cc2oc(=O)cc(-c3cc4ccccc4o3)c2cc1OC(=O)N(C)C | ? | 0 | 0 | ? | 0 | 5.01µM
CSc1nc2sc3c(c2c(=O)n1C)CCCC3 | 0 | 0 | 0 | - | 0 | 11µM
Cc1cc(C)c(O)c(N)c1 | 2.3µM | - | - | ? | - | -
O=[N+]([O-])c1ccc(Cl)c(C[n+]2cccc3ccccc32)c1 | 0 | 0 | - | ? | - | 0
COc1ccc(-c2c(C#CC(C)(C)O)c3ccccc3n2C)cc1 | - | 0 | - | - | - | ?
COc1ccc(C(C)=NNS(=O)(=O)c2ccc(C)cc2)cc1OC | - | 0 | - | - | - | -
CCCCCCn1c(=O)n2n(c1=O)[C@@H]1CN(S(=O)(=O)c3ccc(C)cc3)C[C@]1(O)[C@@H](OC(=O)NC1CC1)C2 | - | 0 | - | - | - | -
CC(C)(C)OC(=O)CC[C@@H](C(=O)NCCCCCCCCCCC(=O)N1CCN(C(=O)OC(C)(C)C)CC1)n1cc(CCCCCNC(=O)OC(C)(C)C)nn1 | 0.33µM | 0 | - | 0.37µM | - | 0
Cc1cc(NC(=S)N(Cc2ccc(Cl)cc2)Cc2ccc(C(=O)O)cc2)ccc1Cl | 0 | -62 | - | 0 | - | 0
CCC(=O)NC(c1cccs1)c1cc(Cl)c2ccccc2c1O (stereo not drawn) | ? | 0 | - | 0 | - | -
Cc1ccc(Sc2cc(C)nc(-c3ccccn3)n2)cc1 | ? | -75.8 | 0 | ? | ? | ?
COc1ccc(CN2C(=O)C(n3cccc3)c3cc(F)ccc32)cc1 (stereo not drawn) | - | 0 | - | - | - | -
CCN(CC)CCCNC(=O)C(=O)Nc1ccc2nc3n(c(=O)c2c1)CCCCC3 | - | 0 | 0 | - | 0 | -
O=C(Nc1ccc2c(c1)OCCO2)c1cccc2nc3ccccc3nc12 | ? | -92 | ? | ? | 0 | ?
CN(C)CCCn1c(=O)n(Cc2ccco2)c(=O)c2c3c(sc21)CCCCC3 | 11.7µM | 0 | ? | ? | ? | ?
CC12Cc3cnoc3C=C1CCC1C2CCC2(C)C1CCC2(C)O (stereo not drawn) | - | 0 | 0 | - | ? | ?
COc1ccc(CNC(=O)/C=C/c2ccco2)cc1OC | 0 | -89 | 0 | 0 | 0 | 0
CC(=O)NC(c1ccc(Cl)cc1)c1c(O)ccc2ccc(O)cc12 (stereo not drawn) | 0 | 0 | ? | 0 | 0 | 0
CCOC(=O)Cn1c(=O)c2c(nc(N3CCCCC3)n2Cc2ccccc2)n(C)c1=O | ? | 0 | ? | 5.22µM | ? | 0
CCN(CC)CCCN=C1N[C@@H](c2ccccc2)C(C(=O)OC)=C(C)N1CC | 1.7µM! | 0 | ? | ? | - | 0
CCOC(=O)c1ccc(N2C(=O)C3CC=CCC3C2=O)cc1 (stereo not drawn) | 0 | 0 | 0 | 0 | 0 | 0
CCC1CN(C(=O)N2CCC(C(=O)NCc3cccs3)CC2)c2ccccc2O1 (stereo not drawn) | - | 0 | - | - | 0 | -
O=C(Nc1ccccc1-c1ccccc1)C(c1ccccc1)c1ccccc1 | 1.65µM | ? | ? | ? | 0 | ?
Cc1ccc(-n2c(SCC(=O)N3CCOCC3)nnc2-c2cccnc2)cc1C | ? | 0 | 0 | 0 | ? | 0
COc1ccccc1CNCCS(=O)(=O)NN1CCOCC1 | - | 0 | - | - | - | 0
CSc1ccc(CNC(=O)C2CCN(c3nnc(-n4cccc4CNc4ccc(C)cc4)s3)CC2)cc1 | - | 0 | 0 | - | - | -
CCOc1ccc(C(=O)Nc2cc(-c3nc4ccccc4[nH]3)ccc2C)cc1[N+](=O)[O-] | 0 | 0 | ? | ? | ? | ?
CCCCCCN1CCN(C2CN(Cc3cn(Cc4ccccc4)nn3)S(=O)(=O)C2)CC1 (stereo not drawn) | - | 0 | - | - | - | -

Screens deposited in PubChem BioAssay by National Center for Advancing Translational Sciences (NCATS).
